# The whole screen tested about 220,000 compounds, of which about 750 (0.34%) were called active. No stated cut-off is given here; in the data, active means response below about 60% or above about 140%; inactive means in between. The sample as a whole holds a higher share of actives than the screen did.
# Biological target: Guanine nucleotide-binding protein G(o) subunit alpha (Homo sapiens) (UniProt P09471)
# Experiment: RGS8-Galphao binding modulators, primary screen, biochemical, multiplexed bead flow cytometry (AID 1423);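 further: Galphao activated as the GDP aluminium fluoride complex binding bead-coupled RGS8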
# Conditions: at 10 µM, actives lie on both sides
# Guanine nucleotide-binding protein G(o) subunit alpha (Homo sapiens), sequence (P09471 whole entry, looked up): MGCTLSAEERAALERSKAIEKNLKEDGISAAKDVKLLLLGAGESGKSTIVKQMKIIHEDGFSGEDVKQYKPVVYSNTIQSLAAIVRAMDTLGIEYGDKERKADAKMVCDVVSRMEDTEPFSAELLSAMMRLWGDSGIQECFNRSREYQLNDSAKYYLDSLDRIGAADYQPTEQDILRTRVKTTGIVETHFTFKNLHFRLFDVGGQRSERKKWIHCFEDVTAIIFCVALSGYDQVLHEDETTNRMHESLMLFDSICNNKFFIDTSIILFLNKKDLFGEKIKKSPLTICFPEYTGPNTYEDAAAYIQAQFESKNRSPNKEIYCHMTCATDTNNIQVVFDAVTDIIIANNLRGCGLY
row,SMILES,response (percent of control binding)
1,O=C(CCc1ccccc1)Nc1ccc(NC(=O)C2CCCCC2)nc1,105% (inactive)
2,CCN(CC)CCNCC(=O)Nc1ccc(Oc2ccccc2)cc1,99.5% (inactive)
3,O=C(CN1CCOCC1)Nc1ccc(NC(=O)CN2CCOCC2)c(Cl)c1,100% (inactive)
4,Cc1c(C(=O)Nc2cccc(-c3nnc4n3CCCCC4)c2)oc2ccccc12,101% (inactive)
5,Cc1ccc(NC(=O)/C(=C/c2ccc([N+](=O)[O-])cc2)NC(=O)c2ccccc2)cc1,106% (inactive)
6,CC(=O)NC1C(OCc2ccccc2)OC(COC(C)=O)C(OC(C)=O)C1OC(C)=O (stereo unspecified),105% (inactive)
7,CCCCN1CCNC1=S,99.3% (inactive)
8,CC(C)(C)C(=O)NNC(=O)c1ccc(Oc2cc(Cl)cc(Cl)c2)o1,104% (inactive)
9,COc1ccc(CC(=O)n2nc(-c3cccnc3)nc2N)cc1,101% (inactive)
10,CN1CCN(C(CNS(=O)(=O)c2cccs2)c2cccnc2)CC1 (stereo unspecified),10.6% (active)
11,CC(=O)c1c(C)[nH]c(C(=O)OCC(=O)Nc2sc3c(c2C#N)CCCC3)c1C,101% (inactive)
12,Cc1ccc(Cn2ccc(NC(=O)C3C4CCC(C4)C3C(=O)O)n2)cc1 (stereo unspecified),102% (inactive)
13,N/C(=N\S(=O)(=O)c1ccc(Cl)cc1)N1CCOCC1,98.4% (inactive)
14,O=C(CN1CCCCC1)N1c2ccccc2Sc2ccc(C(F)(F)F)cc21,22.7% (active)
15,Oc1ccc(N=Nc2nccs2)c(O)c1,6.26% (active)
16,CC(=O)Nc1ccc(N2C(=O)CCC2=O)cc1C,100% (inactive)
17,Nc1ccc(C(=O)OCC(=O)NC2CCCc3ccccc32)cc1[N+](=O)[O-] (stereo unspecified),101% (inactive)
18,COC(=O)C1=C(C)NC(=O)/C1=C/c1ccc(CNS(=O)(=O)c2ccc(C)cc2)o1,91% (inactive)
19,Cc1ccc2c(N)c(C(=O)c3ccccc3)sc2n1,104% (inactive)
20,O=C(O)c1ccc2c3c(cccc13)C(=O)N(OS(=O)(=O)c1ccccc1)C2=O,98.5% (inactive)
21,CCC(=O)N1CCC(C(N)=O)(N2CCCCC2)CC1,163% [activator] (active)
22,N#Cc1nc(COc2ccc(-c3ccccc3)cc2)oc1NCc1cccnc1,167% [activator] (active)
23,CC(C)CCNC(=O)C1CCC(CNc2c(N3CCC(C)CC3)c(=O)c2=O)CC1 (stereo unspecified),99.2% (inactive)
24,O=C(NCc1ccc(F)cc1)C1CCC(CNc2c(N3CCOCC3)c(=O)c2=O)CC1 (stereo unspecified),8.33% (active)

row,SMILES,response (percent of control binding)
1,CCc1ccc(C(=O)OCC(=O)Nc2cccc(S(=O)(=O)NC3=NCCCCC3)c2)cc1,104% (inactive)
2,COc1cc(CCC(=O)OCC(=O)Nc2cccc(S(N)(=O)=O)c2)cc(OC)c1OC,95.2% (inactive)
3,Cc1cc(=O)oc2cc(OCCC[n+]3ccccc3)ccc12,101% (inactive)
4,CC1=CC2=NC(=O)/C(=C/c3coc4ccccc4c3=O)C(=N)N2O1,108% (inactive)
5,Nc1ccc(C(=O)OCC(=O)NC2CCS(=O)(=O)C2)cc1[N+](=O)[O-] (stereo unspecified),6.98% (active)
6,O=C(COC(=O)/C=C/c1ccc2c(c1)OCO2)NC1CCS(=O)(=O)C1 (stereo unspecified),99.8% (inactive)
7,CC(C)(C)C1C/C(=C/c2ccco2)C(=O)/C(=C/c2ccco2)C1 (stereo unspecified),97.5% (inactive)
8,O=Cc1ccc(OCc2cn3ccccc3n2)cc1,101% (inactive)
9,Cn1c(=O)c2c(n(Cc3ccccc3)c1=O)NC(=O)C2CC(=O)N1CCc2ccccc2C1 (stereo unspecified),12.1% (active)
10,C[C@H](NC(=O)c1ccccc1Cl)C(=O)OCCOc1cccc(Cl)c1,105% (inactive)
11,Cc1ccccc1OCC(O)CN1CCN(c2ccccn2)CC1 (stereo unspecified),99.3% (inactive)
12,Cc1cc(=O)[nH]c(SCC(=O)Nc2ccc(Br)cc2)n1,93.2% (inactive)
13,O=C(COC(=O)CC1CC2CCC1C2)NC(=O)NC1CCCC1 (stereo unspecified),102% (inactive)
14,CCCn1cc(SCC(N)=O)c2ccccc21,90.4% (inactive)
15,CCOC(=O)C1=C(C)NC(=O)N(C(C)=O)C1c1ccc(Cl)cc1 (stereo unspecified),103% (inactive)
16,CCN(CC)CCOc1ccc2c(c1)C(=NNC(=O)c1ccccn1)c1cc(OCCN(CC)CC)ccc1-2,154% [activator] (active)
17,Cc1ccc(S(=O)(=O)N2CCN(C(=O)COC(=O)c3c(C)noc3C)CC2)c(C)c1,103% (inactive)
18,COc1ccc(CC(=O)N/N=C(\C)c2ccccn2)cc1,72.6% (inactive)
19,CCCC(=O)N=c1sc2cccc(F)c2n1C,37.2% (active)
20,COC(=O)Nc1ncc(CN2CCCCC2)s1,111% (inactive)
21,O=C(CSc1nnc2n1CCCN2)c1ccccc1,104% (inactive)
22,Cc1cc(C)n(CC(O)CN(c2ccccc2)S(=O)(=O)c2ccc3ccccc3c2)n1 (stereo unspecified),15% (active)
23,COc1ccc(CNCCCO)cc1OC,108% (inactive)
24,Cc1nc2cc(NC(=O)Nc3cccc(F)c3)ccc2n1C,97.9% (inactive)

row,SMILES,response (percent of control binding)
1,Cn1cc(-c2ccccc2)cc(C#N)c1=O,103% (inactive)
2,CCCc1ccc(C(=O)[C@@H]2[C@@H](C(C)=O)N3c4ccc(F)cc4C=C[C@@H]3[C@@]23C(=O)Nc2ccccc23)cc1,94.4% (inactive)
3,CC(=O)c1cccc(-n2nnnc2SCC(=O)NNC(=O)C2CCCCC2)c1,91.2% (inactive)
4,CCc1cc(C(=O)c2ccc(OC)cc2)c(NC(=O)CN2CCN(C)CC2)s1,107% (inactive)
5,COc1ccccc1C(=O)n1nc(-c2ccccc2)nc1N,101% (inactive)
6,COc1ccccc1-n1cn[nH]c1=S,102% (inactive)
7,C=C(C)CNC(=S)/N=c1\scc(C)n1CC,98.7% (inactive)
8,Cc1ccc(/C=N/NC(=O)CSc2ccccn2)o1,101% (inactive)
9,O=[N+]([O-])C(=c1ccc2c(c1)N1C3=C(CCCC3)CC3CCCCC31N=2)[N+](=O)[O-] (stereo unspecified),43.8% (active)
10,CC1CC(C)(C)n2c(O)c(N=NC(N)=S)c3cccc1c32 (stereo unspecified),100% (inactive)
11,COc1cccc(C(=O)NCCSc2ccc(Br)cc2)c1,20.7% (active)
12,COc1ccc(C(=O)COC(=O)c2ccc3ccccc3n2)cc1,28.9% (active)
13,CC(C)(C)NC(=O)NC(=O)COC(=O)Cc1c(F)cccc1Cl,99.5% (inactive)
14,CCOC(=O)CCNC(=O)N1CCCC(C(=O)c2ccccc2SC)C1 (stereo unspecified),90.6% (inactive)
15,COC(=O)c1c(NC(=O)CN2CCN(S(=O)(=O)c3ccccc3[N+](=O)[O-])CC2)sc2c1CCC(C)C2 (stereo unspecified),104% (inactive)
16,CC(OC(=O)c1ccc2ccccc2n1)C(=O)c1ccccc1 (stereo unspecified),103% (inactive)
17,CC(NC(=O)CCC(=O)N1CCN(S(=O)(=O)c2ccc(Cl)cc2)CC1)c1ccccc1 (stereo unspecified),101% (inactive)
18,Cc1ccc(N2C(=O)C(Cc3ccccc3)NC2=S)cc1 (stereo unspecified),102% (inactive)
19,OC(c1nc2ccccc2[nH]1)C(O)C(O)C(O)c1nc2ccccc2[nH]1 (stereo unspecified),100% (inactive)
20,CCOc1cc2[nH]c(=S)n(CCN3CCCCC3C)c(=O)c2cc1OCC (stereo unspecified),111% (inactive)
21,CCOC(=O)CNc1nc2ccccc2n2c(C)nnc12,99.9% (inactive)
22,Cc1ccc(-n2c(O)c(C=Nc3ccc(S(=O)(=O)Nc4ncccn4)cc3)c3ccccc3c2=O)cc1C,102% (inactive)
23,CCCC(=O)n1nc(-c2ccccc2)nc1N,20.9% (active)
24,N#Cc1nc(-c2ccc(OCc3ccccc3)cc2)oc1NCCCN1CCOCC1,99.9% (inactive)

row,SMILES,response (percent of control binding)
1,CCN(CC(=O)NCc1cccs1)C(=O)c1ccccc1F,99.2% (inactive)
2,CCc1nn(-c2cc(Oc3cccc4ccccc34)nc(-c3ccccc3)n2)c(N)c1C#N,105% (inactive)
3,CCc1nnc(NC(=O)CCCSc2nc3ccccc3[nH]2)s1,101% (inactive)
4,O=C(NC1CCCCC1)C1CCCN(S(=O)(=O)c2ccc(Br)s2)C1 (stereo unspecified),96.9% (inactive)
5,O=[N+]([O-])c1ccccc1Nc1ccc(O)cc1,102% (inactive)
6,COc1ccc(C(=O)NNS(=O)(=O)c2ccc(C)cc2)cc1,101% (inactive)
7,Cc1ccc(C(=O)NCC(=O)O)s1,102% (inactive)
8,Clc1ccc2nc(-c3ccccc3)nc(C(Cl)Cl)c2c1,94.2% (inactive)
9,Cc1c(NC(=O)C(=O)N/N=C/c2cccs2)c(=O)n(-c2ccccc2)n1C,103% (inactive)
10,NS(=O)(=O)c1ccc(CCNC(=O)CCCn2c(SCC(=O)N3CCCC3)nc3ccsc3c2=O)cc1,103% (inactive)
11,O=C(C1CC1)N1N=C2CCCCC2C1(O)C(F)(F)F (stereo unspecified),100% (inactive)
12,Cc1ccc(NCc2n[nH]c(=S)n2-c2ccccc2)cc1Cl,99.7% (inactive)
13,Oc1ccc2ccccc2c1N=Nc1nccs1,99.8% (inactive)
14,Cc1cccc(C)c1NC(=O)Nc1ccccc1-n1ccnc1,101% (inactive)
15,O=C(CSc1ncn[nH]1)Nc1nsc(-c2ccccc2)n1,79% (inactive)
16,COc1cccc(C(=O)NNC(=O)c2ccccc2Br)c1,107% (inactive)
17,C=CCOC(=O)C1=C(C)N=C2SCCC(=O)N2C1/C=C/c1ccccc1OC (stereo unspecified),92.4% (inactive)
18,CCOC(=O)C1Sc2[nH]c(=O)sc2C(c2ccc(Cl)cc2)C1C(=O)OCC (stereo unspecified),7.38% (active)
19,O=C(NCCCN1CCOCC1)c1ccccc1NS(=O)(=O)c1ccc(Br)cc1,99.3% (inactive)
20,CN1CCN(S(=O)(=O)c2ccc(N3CCN(S(=O)(=O)c4cccs4)CC3)nc2)CC1,100% (inactive)
21,O=C(Nc1ccn(Cc2ccccc2)n1)c1cccc(F)c1,103% (inactive)
22,CC(C)NC(=O)c1ccc(Sc2ccccc2)c([N+](=O)[O-])c1,103% (inactive)
23,Cc1ccc(C(=O)N/C(=C/c2cccs2)C(=O)NCC2CCCO2)cc1 (stereo unspecified),103% (inactive)
24,COC(=O)c1cc(NC(=O)C2C3C=CC(C3)C2C(=O)O)cc(C(=O)OC)c1 (stereo unspecified),100% (inactive)
